One experiment concerns FXR:RXRa (NR concentration 270 nM, RXRa partner concentration 90 nM). Briefly: PBM binding z-score (relative to random genomic background probes); higher = stronger binding; sequences stand for … in GC…GCGATTGACAGCGTAGAATGAAGG
The method, boiled down: (§1)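 Regression normalization was applied to scanned fluorescence from custom Agilent 4×180K protein-binding microarrays. Before scanning, arrays were incubated 1 h with ligand-free nuclear receptor dimers, and binding was detected with antibodies against each partner (one per run). Binding z-scores use the random background probes as reference.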
TCTCGGAGGACACGAAGCTCAGAGCTTTCCAGAG gave a PBM binding z-score of 0.39.
Regarding GCTGCTAGGTCAACTGATGGTCCGCTAAAGCTCG, the PBM binding z-score worked out at 3.85.
Same read-out and setting: under CCTAGTTGGTCAAGGTCACACTCGCTATAGGTAC stands 3.95; under CTACCAAGGTGAACAAGGTCGCTGATTACTATTC, 1.1.
For ACATACAGGTGATGAAGGTAACTCAGGCTATCAT, the PBM binding z-score was found to be 0.328.
On the same count and under the same terms, then TAGCCTAGGTCATGGACCAGTATACCACGCGAAC, with 4.39; and TAGCCTAGGTAATGCGGGCCAGTATAGTGTCGGC, with -1.49; and CCTTTCGGGTCACGAGGTTATAGCACGACGAGCG, with 6.94.
The same measure, in the same setting: under GATACAGGGTCAGCTAGAAGCCAGAGTATGGAAA stands 4.4; under ATTTCTAGGTAACAAGTTCAGTGAAAGAGAGGAC, 1.38; under ACTCGGAGGACAAAGGTCTGAGCTACGCCAGTGA, -0.108.
Turning to CCTAGCAGGCCAGGGTCAGTCAAGCATTTCGCTT, the PBM binding z-score stood at 0.838.
The same measure, in the same setting: under CCTACTGGGCCCTTCAGAGGTCATTGATCATATG stands 2.3; under CCTTACGGGTCACGAGGTTATACCACGACGAGCG, 6.99.
CAAACTAGGTCAAGAGGTCAAAGTACGCTTCCCG: the PBM binding z-score was found to be 7.11.
Same read-out and setting: under CGAACGAGGGCAAGAGTTGATAGCAAATGCCGAT stands 0.442; under ATCGAAAGGTCGATGTGAGTATAGAGAAAGGGAA, 3.06.
Still for that read-out and setting: under CCTTACGGGTCACCCCAGGTTATAGCATCGGAGT stands 5.74.
Take ATCTCTAGGTAAAGTTCAGTGACAGATCGATAGA: the PBM binding z-score turned out to be 1.17.
Still for that read-out and setting: then AGAACGAGTGCACGCTGAGTTGATAGCAGAGTAG, with -0.478; and CCTCGGAGGACAACAGGAGGGCAGAGCTGCCAGA, with -0.363.
On the same count and under the same terms, under ATATTTAGGTTAGCTGGGGTCATTCAGACTAGGC stands 4.36; under CCGACTGGGGCATAAGGTCACCATAAGCCAGCCC, 3.25.
The same measure, in the same setting: under GCGACTGGGGCAAAGCAGGTTACCATCAGGTTGG stands 0.219; under CCGACTGGGGCCAAGGTTACCATACTCAGTACGA, 0.714; under TCATATAAGTAATACAGGTGAAAGTCGGCATCTA, 1.33.
Consider CGAACTAGGTCATTCAGGACAGTGAATACATTGA, for which the PBM binding z-score came to 4.37.
In turn, CAAACTAGGTCCCGAAAGGTCAAAGTCGAATGAC gave a PBM binding z-score of 5.02.
Same read-out and setting: under TGAATGAGGTTAAAGATTAGGGAACGTGGCGTCG stands 2.45.
On the same count and under the same terms, then AGTCAAAGTTCATCTAGGTAATGTAAGATATGCT, with 6.48; and ACTAGGAGGCCAAGTTTGGGTCACTCAAACAAAG, with 0.516; and CCGACTGGGCCATAAGGTTACCATAAGCCAGCCC, with 0.273.
The same measure, in the same setting: under GCGACTGGGGCATCAGCAGGTTACTATAACTTAA stands 0.0216.
Turning to CGAACTAGGTCAAGGACGGTGAATCTCCGCACGC, the PBM binding z-score came out at 3.32.
The same measure, in the same setting: under ATCGAAAGGTCGGAGGTGAGTATACCCACCCGAA stands 2.56.
For CCAGACAGGTGAAAGGTAAATCAGTCTGGTACGC, the PBM binding z-score was determined as 0.431.
Still for that read-out and setting: then AGAATGAGTTTACCAAAGATCAGGGAAACGCTTG, with -0.512; and GCTATTAGTTGAAAGGGCTACCGAATGATTCTCG, with -0.348; and TCTAGCAGGCCAGAGGGTAACTCAAGAGGTACGG, with 0.0239.
CCTAGTTGGTCAGAAGGTCACACACCGGATATGA displayed a PBM binding z-score of 3.53.

Another experiment has as its system LXRa:RXRa (NR concentration 270 nM, RXRa partner concentration 90 nM). Described as above. Put shortly:
as §1
The sequence TCTCGGAGGACACGAAGCTCAGAGCTTTCCAGAG had a PBM binding z-score of -0.167.
Still for that read-out and setting: then GCTGCTAGGTCAACTGATGGTCCGCTAAAGCTCG, with 2.46; and CCTAGTTGGTCAAGGTCACACTCGCTATAGGTAC, with 3.53; and CTACCAAGGTGAACAAGGTCGCTGATTACTATTC, with 1.05.
The same measure, in the same setting: then ACATACAGGTGATGAAGGTAACTCAGGCTATCAT, with 0.419; and TAGCCTAGGTCATGGACCAGTATACCACGCGAAC, with 3.44.
Same read-out and setting: then TAGCCTAGGTAATGCGGGCCAGTATAGTGTCGGC, with -1.07.
Turning to CCTTTCGGGTCACGAGGTTATAGCACGACGAGCG, the PBM binding z-score amounted to 4.87.
The same measure, in the same setting: under GATACAGGGTCAGCTAGAAGCCAGAGTATGGAAA stands 2.38.
Still for that read-out and setting: under ATTTCTAGGTAACAAGTTCAGTGAAAGAGAGGAC stands 1.39.
As for ACTCGGAGGACAAAGGTCTGAGCTACGCCAGTGA, the PBM binding z-score was -0.415.
The same measure, in the same setting: under CCTAGCAGGCCAGGGTCAGTCAAGCATTTCGCTT stands 0.841.
Still for that read-out and setting: then CCTACTGGGCCCTTCAGAGGTCATTGATCATATG, with 3.83; and CCTTACGGGTCACGAGGTTATACCACGACGAGCG, with 4.85; and CAAACTAGGTCAAGAGGTCAAAGTACGCTTCCCG, with 6.18.
In turn, CGAACGAGGGCAAGAGTTGATAGCAAATGCCGAT gave a PBM binding z-score of 0.206.
On the same count and under the same terms, then ATCGAAAGGTCGATGTGAGTATAGAGAAAGGGAA, with 2.82; and CCTTACGGGTCACCCCAGGTTATAGCATCGGAGT, with 6.63.
Still for that read-out and setting: under ATCTCTAGGTAAAGTTCAGTGACAGATCGATAGA stands 2.06; under AGAACGAGTGCACGCTGAGTTGATAGCAGAGTAG, -0.297; under CCTCGGAGGACAACAGGAGGGCAGAGCTGCCAGA, -0.203.
The same measure, in the same setting: under ATATTTAGGTTAGCTGGGGTCATTCAGACTAGGC stands 5.53.
In turn, CCGACTGGGGCATAAGGTCACCATAAGCCAGCCC displayed a PBM binding z-score of 3.18.
GCGACTGGGGCAAAGCAGGTTACCATCAGGTTGG registered a PBM binding z-score of 0.0244.
Take CCGACTGGGGCCAAGGTTACCATACTCAGTACGA: the PBM binding z-score was found to be 0.334.
For the sequence TCATATAAGTAATACAGGTGAAAGTCGGCATCTA, the PBM binding z-score was determined as 1.22.
The same measure, in the same setting: then CGAACTAGGTCATTCAGGACAGTGAATACATTGA, with 2.73; and CAAACTAGGTCCCGAAAGGTCAAAGTCGAATGAC, with 5.71; and TGAATGAGGTTAAAGATTAGGGAACGTGGCGTCG, with 2.05.
Same read-out and setting: then AGTCAAAGTTCATCTAGGTAATGTAAGATATGCT, with 6.26; and ACTAGGAGGCCAAGTTTGGGTCACTCAAACAAAG, with 0.308; and CCGACTGGGCCATAAGGTTACCATAAGCCAGCCC, with 1.84.
Turning to GCGACTGGGGCATCAGCAGGTTACTATAACTTAA, the PBM binding z-score was -0.0377.
On the same count and under the same terms, under CGAACTAGGTCAAGGACGGTGAATCTCCGCACGC stands 2.02; under ATCGAAAGGTCGGAGGTGAGTATACCCACCCGAA, 2.13; under CCAGACAGGTGAAAGGTAAATCAGTCTGGTACGC, 0.642.
Still for that read-out and setting: under AGAATGAGTTTACCAAAGATCAGGGAAACGCTTG stands 2.97.
On the same count and under the same terms, under GCTATTAGTTGAAAGGGCTACCGAATGATTCTCG stands -0.291; under TCTAGCAGGCCAGAGGGTAACTCAAGAGGTACGG, -0.0819; under CCTAGTTGGTCAGAAGGTCACACACCGGATATGA, 3.45.

The values are drawn from the supplement of paper PMC6555819.
